# Measured values published in PubChem BioAssay AID1159580 (chemical genetic matrix, 2015).
# Screen size: about 5,500 compounds; about 2,000 (36%) were called active. Another 18% or so got no clear call; they are omitted. The list shows a part of the results. Unmarked numbers belong to inactive results. Rule as the data show it: active = normalized growth mostly below about 0.91 (no sharp cut-off); inconclusive = no clear call, values can overlap the other calls; inactive = mostly above about 0.92.
# Assay: chemical genetic growth profiling, strain panel (AID 1159580);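 also: tested at 20 µM; growth read once vehicle control cultures reached saturation at 30 °C; 1 = growth at the plate median or of vehicle wells; lower values mean less growth of the strain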
# Conditions: S. cerevisiae deletion strains, growth OD
smiles,measurement,setting,value
CC1CC[C@]2(NC1)O[C@H]1CC3C4CC[C@H]5C[C@@H](O)CC[C@]5(C)C4CC[C@]3(C)[C@H]1[C@@H]2C (stereo partly specified),normalized growth,"locus YJR066W, strain TOR1, stronger effect = lower value",0.471 (active)
same,normalized growth,"locus YKL009W, strain mrt4, stronger effect = lower value",0.252 (active)
same,normalized growth,"locus YKL068W, stronger effect = lower value",0.135 (active)
same,normalized growth,"locus YKL085W, strain MDH1 (second series), stronger effect = lower value",0.0926 (active)
same,normalized growth,"locus YKL085W, strain MDH1, stronger effect = lower value",0.0926 (active)
same,normalized growth,"locus YKL160W, strain elf1, stronger effect = lower value",0.0907 (active)
same,normalized growth,"locus YKR001C, strain vps1, stronger effect = lower value",0.0755 (active)
same,normalized growth,"locus YKR026C, strain gcn3, stronger effect = lower value",0.223 (active)
same,normalized growth,"locus YKR091W, strain srl3, stronger effect = lower value",0.12 (active)
same,normalized growth,"locus YLL001W, strain dnm1, stronger effect = lower value",0.109 (active)
same,normalized growth,"locus YLL026W, stronger effect = lower value",0.0788 (active)
same,normalized growth,"locus YLL041C, strain sdh2, stronger effect = lower value",0.0915 (active)
same,normalized growth,"locus YLR027C, strain aat2, stronger effect = lower value",0.0814 (active)
same,normalized growth,"locus YLR039C, strain RIC1, stronger effect = lower value",0.229 (active)
same,normalized growth,"locus YLR058C, strain SHM2, stronger effect = lower value",0.0708 (active)
same,normalized growth,"locus YLR102C, strain apc9, stronger effect = lower value",0.0841 (active)
same,normalized growth,"locus YLR113W, strain HOG1, stronger effect = lower value",0.557 (active)
same,normalized growth,"locus YLR221C, strain rsa3, stronger effect = lower value",0.077 (active)
same,normalized growth,"locus YLR258W, strain gsy2, stronger effect = lower value",0.0908 (active)
same,normalized growth,"locus YLR262C, strain YPT6 (second series), stronger effect = lower value",0.323 (active)
same,normalized growth,"locus YLR268W, strain sec22, stronger effect = lower value",0.0945 (active)
same,normalized growth,"locus YLR320W, strain mms22, stronger effect = lower value",0.0887 (active)
same,normalized growth,"locus YLR330W, strain CHS5, stronger effect = lower value",0.0602 (active)
same,normalized growth,"locus YLR342W, strain FKS1 (second series), stronger effect = lower value",0.0855 (active)
same,normalized growth,"locus YLR342W, strain FKS1, stronger effect = lower value",0.0932 (active)
same,normalized growth,"locus YLR357W, strain rsc2, stronger effect = lower value",0.383 (active)
same,normalized growth,"locus YLR370C, strain arc18, stronger effect = lower value",0.0901 (active)
same,normalized growth,"locus YLR371W, strain rom2, stronger effect = lower value",0.0788 (active)
same,normalized growth,"locus YLR384C, strain iki3, stronger effect = lower value",0.213 (active)
same,normalized growth,"locus YLR418C, strain cdc73, stronger effect = lower value",0.141 (active)
same,normalized growth,"locus YML016C, strain PPZ1, stronger effect = lower value",0.0661 (active)
same,normalized growth,"locus YML032C, strain rad52, stronger effect = lower value",0.105 (active)
same,normalized growth,"locus YML120C, strain ndi1, stronger effect = lower value",0.0802 (active)
same,normalized growth,"locus YML124C, strain tub3, stronger effect = lower value",0.0853 (active)
same,normalized growth,"locus YMR058W, strain fet3, stronger effect = lower value",0.113 (active)
same,normalized growth,"locus YMR078C, strain ctf18, stronger effect = lower value",0.0791 (active)
same,normalized growth,"locus YMR125W, strain sto1, stronger effect = lower value",0.102 (active)
same,normalized growth,"locus YMR129W, stronger effect = lower value",0.0908 (active)
same,normalized growth,"locus YMR205C, strain PFK2, stronger effect = lower value",0.124 (active)
same,normalized growth,"locus YMR223W, strain ubp8, stronger effect = lower value",0.0843 (active)
same,normalized growth,"locus YMR231W, strain pep5, stronger effect = lower value",0.106 (active)
same,normalized growth,"locus YMR263W, strain SAP30, stronger effect = lower value",0.0847 (active)
same,normalized growth,"locus YMR307W, strain GAS1, stronger effect = lower value",0.145 (active)
same,normalized growth,"locus YNL067W, strain RPL9B, stronger effect = lower value",0.0797 (active)
same,normalized growth,"locus YNL071W, strain lat1, stronger effect = lower value",0.0674 (active)
same,normalized growth,"locus YNL183C, strain NPR1, stronger effect = lower value",0.561 (active)
same,normalized growth,"locus YNL209W, strain ssb2, stronger effect = lower value",0.383 (active)
same,normalized growth,"locus YNL233W, strain BNI4, stronger effect = lower value",0.0735 (active)
same,normalized growth,"locus YNL248C, strain rpa49, stronger effect = lower value",0.101 (active)
same,normalized growth,"locus YNL250W, strain rad50, stronger effect = lower value",0.104 (active)
same,normalized growth,"locus YNL271C, strain bni1, stronger effect = lower value",0.103 (active)
same,normalized growth,"locus YNL298W, strain CLA4, stronger effect = lower value",0.081 (active)
same,normalized growth,"locus YNL307C, strain MCK1, stronger effect = lower value",0.0717 (active)
same,normalized growth,"locus YNL322C, strain KRE1 (second series), stronger effect = lower value",0.131 (active)
same,normalized growth,"locus YNL322C, strain KRE1, stronger effect = lower value",0.0664 (active)
same,normalized growth,"locus YNR049C, strain mso1, stronger effect = lower value",0.0984 (active)
same,normalized growth,"locus YNR052C, strain pop2, stronger effect = lower value",0.103 (active)
same,normalized growth,"locus YOL006C, strain TOP1, stronger effect = lower value",0.15 (active)
same,normalized growth,"locus YOL012C, strain htz1",0.203
same,normalized growth,"locus YOL147C, strain pex11, stronger effect = lower value",0.0685 (active)
same,normalized growth,"locus YOR001W, strain rrp6, stronger effect = lower value",0.105 (active)
same,normalized growth,"locus YOR061W, strain CKA2, stronger effect = lower value",0.117 (active)
same,normalized growth,"locus YOR069W, strain VPS5, stronger effect = lower value",0.0792 (active)
same,normalized growth,"locus YOR070C, strain gyp1, stronger effect = lower value",0.0794 (active)
same,normalized growth,"locus YOR080W, strain dia2, stronger effect = lower value",0.111 (active)
same,normalized growth,"locus YOR083W, strain WHI5, stronger effect = lower value",0.198 (active)
same,normalized growth,"locus YOR106W, strain vam3, stronger effect = lower value",0.143 (active)
same,normalized growth,"locus YOR136W, strain idh2, stronger effect = lower value",0.0918 (active)
same,normalized growth,"locus YOR144C, strain elg1, stronger effect = lower value",0.0753 (active)
same,normalized growth,"locus YOR184W, strain ser1, stronger effect = lower value",0.0768 (active)
same,normalized growth,"locus YOR231W, strain MKK1, stronger effect = lower value",0.573 (active)
same,normalized growth,"locus YOR265W, strain rbl2, stronger effect = lower value",0.106 (active)
same,normalized growth,"locus YOR270C, strain vph1, stronger effect = lower value",0.111 (active)
same,normalized growth,"locus YOR290C, strain snf2, stronger effect = lower value",0.108 (active)
same,normalized growth,"locus YOR316C, strain cot1, stronger effect = lower value",0.0772 (active)
same,normalized growth,"locus YPL051W, strain arl3, stronger effect = lower value",0.182 (active)
same,normalized growth,"locus YPL078C, strain atp4, stronger effect = lower value",0.0844 (active)
same,normalized growth,"locus YPL106C, strain sse1, stronger effect = lower value",0.175 (active)
same,normalized growth,"locus YPL240C, strain hsp82, stronger effect = lower value",0.084 (active)
same,normalized growth,"locus YPL241C, strain CIN2, stronger effect = lower value",0.0689 (active)
same,normalized growth,"locus YPL256C, strain CLN2, stronger effect = lower value",0.604 (active)
same,normalized growth,"locus YPR119W, strain clb2, stronger effect = lower value",0.0896 (active)
same,normalized growth,"locus YPR141C, strain kar3, stronger effect = lower value",0.176 (active)
same,normalized growth,"locus YPR163C, strain tif3, stronger effect = lower value",0.0892 (active)
same,normalized growth,"locus YPR167C, strain met16, stronger effect = lower value",0.0808 (active)
same,normalized growth,"strain wtn01, stronger effect = lower value",0.0731 (active)
